Test [1] is described as follows: Quantitative High-Throughput drug screen in 47 multiple myeloma cell lines against the NCATS MIPE library collection: KMS12PE_JCRB cell viability assay (AID 1918972). For viability: series mostly up to about 46 µM. Note: nearly all actives have a fitted effect of over 30% in size. Note: potency is the fitted concentration of half-maximal effect. A digest of the protocol:
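Myeloma cells (500 per well) were exposed to MIPE 4.0 compounds by pin transfer and incubated 48 hours at 37C, 5% CO2. Viability was read as ATP by CellTiter-Glo luminescence, normalised to DMSO (100%) and media-only (0%) wells.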

The nature of test [2]: Quantitative High-Throughput drug screen in 47 multiple myeloma cell lines against the NCATS MIPE library collection: KMS26_JCRB cell viability assay (AID 1918975). Note: nearly all actives have a fitted effect of over 45% in size. Note: potency is the fitted concentration of half-maximal effect. A digest of the protocol: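 Inhibition of cell viability is measured here. Each line was plated at 500 cells per well, treated with MIPE 4.0 drugs, kept 48 hours at 37C, then assayed for ATP content by CellTiter-Glo luminescence.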

Test [3] in a line: Quantitative High-Throughput drug screen in 47 multiple myeloma cell lines against the NCATS MIPE library collection: MOLP8_DSMZ cell viability assay (AID 1918977). Note: nearly all actives have a fitted effect of over 45% in size. In short, it runs like this: (§1)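 Myeloma cells (500/well) treated with MIPE 4.0 compounds for 48 h at 37 °C, 5% CO2. Viability read as ATP via CellTiter-Glo luminescence after 5 min at RT; DMSO-only wells = 100%, media-only = 0% viability.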

The nature of test [4]: Quantitative High-Throughput drug screen in 47 multiple myeloma cell lines against the NCATS MIPE library collection: OCIMY1_PLB cell viability assay (AID 1918979). For viability: series mostly up to about 46 µM. Note: nearly all actives have a fitted effect of over 35% in size. Note: potency is the fitted concentration of half-maximal effect. A digest of the protocol:
as §1

The nature of test [5]: Quantitative High-Throughput drug screen in 47 multiple myeloma cell lines against the NCATS MIPE library collection: MM1S_ATCC cell viability assay (AID 1918980). Note: nearly all actives have a fitted effect of over 45% in size. Note: potency is the fitted concentration of half-maximal effect. A digest of the protocol: as §1
Test [6] can be described thus: Quantitative High-Throughput drug screen in 47 multiple myeloma cell lines against the NCATS MIPE library collection: MM1R_ATCC cell viability assay (AID 1918981). Note: nearly all actives have a fitted effect of over 35% in size. Note: potency is the fitted concentration of half-maximal effect. In short, it runs like this: as §1
The nature of test [7]: Quantitative High-Throughput drug screen in 47 multiple myeloma cell lines against the NCATS MIPE library collection: LP1_DSMZ cell viability assay (AID 1918982). Note: nearly all actives have a fitted effect of over 35% in size. A digest of the protocol: as §1
Test [8] is described as follows: Quantitative High-Throughput drug screen in 47 multiple myeloma cell lines against the NCATS MIPE library collection: KMS28PE_JCRB cell viability assay (AID 1918983). Note: nearly all actives have a fitted effect of over 35% in size. Note: potency is the fitted concentration of half-maximal effect. In short, it runs like this: as §1
Test [9] can be described thus: Quantitative High-Throughput drug screen in 47 multiple myeloma cell lines against the NCATS MIPE library collection: OCIMY7_PLB cell viability assay (AID 1918987). Note: nearly all actives have a fitted effect of over 65% in size. Note: potency is the fitted concentration of half-maximal effect. A digest of the protocol:
as §1

A short description of test [10]: Quantitative High-Throughput drug screen in 47 multiple myeloma cell lines against the NCATS MIPE library collection: OCIMY5_PLB cell viability assay (AID 1918988). Note: nearly all actives have a fitted effect of over 65% in size. Note: potency is the fitted concentration of half-maximal effect. In short, it runs like this:
as §1

A short description of test [11]: Quantitative High-Throughput drug screen in 47 multiple myeloma cell lines against the NCATS MIPE library collection: U266_ATCC cell viability assay (AID 1919864). Note: nearly all actives have a fitted effect of over 35% in size. Note: potency is the fitted concentration of half-maximal effect. A digest of the protocol: as §1
A short description of test [12]: Quantitative High-Throughput drug screen in 47 multiple myeloma cell lines against the NCATS MIPE library collection: XG6_PLB cell viability assay (AID 1919865). Note: nearly all actives have a fitted effect of over 40% in size. Note: potency is the fitted concentration of half-maximal effect. In short, it runs like this:
as §1

Test [13] in a line: Quantitative High-Throughput drug screen in 47 multiple myeloma cell lines against the NCATS MIPE library collection: NCIH929_DSMZ cell viability assay (AID 1918978). Note: nearly all actives have a fitted effect of over 35% in size. Note: potency is the fitted concentration of half-maximal effect. A digest of the protocol: as §1
A short description of test [14]: Quantitative High-Throughput drug screen in 47 multiple myeloma cell lines against the NCATS MIPE library collection: MMM1_PLB cell viability assay (AID 1918976). Note: nearly all actives have a fitted effect of over 35% in size. Note: potency is the fitted concentration of half-maximal effect. A digest of the protocol:
as §1

A short description of test [15]: Quantitative High-Throughput drug screen in 47 multiple myeloma cell lines against the NCATS MIPE library collection: OPM1_PLB cell viability assay (AID 1918989). Note: nearly all actives have a fitted effect of over 40% in size. Note: potency is the fitted concentration of half-maximal effect. In short, it runs like this:
as §1

A short description of test [16]: Quantitative High-Throughput drug screen in 47 multiple myeloma cell lines against the NCATS MIPE library collection: KMS34_JCRB cell viability assay (AID 1918985). Note: nearly all actives have a fitted effect of over 40% in size. Note: potency is the fitted concentration of half-maximal effect. A digest of the protocol: as §1
Test [17] is described as follows: Quantitative High-Throughput drug screen in 47 multiple myeloma cell lines against the NCATS MIPE library collection: L363_DSMZ cell viability assay (AID 1918984). Note: nearly all actives have a fitted effect of over 40% in size. Note: potency is the fitted concentration of half-maximal effect. A digest of the protocol:
as §1

Test [18] can be described thus: Quantitative High-Throughput drug screen in 47 multiple myeloma cell lines against the NCATS MIPE library collection: SKMM1_PLB cell viability assay (AID 1919863). Conditions: SKMM1 myeloma viability, CellTiter-Glo ATP, 48 h; viability: active compounds read low. A digest of the protocol:
as §1

14 compounds from PubChem BioAssay (NCATS) can be followed below.

Each structure is given as a SMILES string. Records with an inconclusive call do not appear. Values without a mark were called inactive. The source made the active and inactive calls. Calls come from the whole dose curve; as a rule, active = well fitted curve in the direction sought with a large enough effect; inconclusive = small, poorly fitted or top-dose-only effect, or another doubt; inactive = no such curve, though single readings can be large; an effect the other way counts as inactive or inconclusive.

Consider `COc1cccc2c1[C@]13CCN(CC4CC4)[C@H](C2)[C@]1(OC)CCC(=O)C3`, for which the Potency entry in [1], in test [2], in [3], in test [4], in test [5] and in [6] was “inactive” in each case. The Potency result in test [7], in test [8], in test [9], in [10], in [11] and in test [12] was “inactive” in each case.

For the compound `CC(N[C@H]1C[C@H]1c1ccccc1)c1ccc2c(c1)OCCO2` (some centres not stated), the Potency result in [1], in test [13], in test [4], in test [6], in [7] and in test [12] was “inactive” in each case. The Potency in test [2] is 5.26 µM (active); in test [8] it was 0.469 µM (active); in test [10], 2.96 µM (active); in test [11] it was 14.8 µM (active).

Consider `C=C[C@@H]1CN2CCC1C[C@@H]2[C@@H](O)c1ccnc2ccccc12` (some centres not stated), for which the Potency in [1] is 7.43 µM (active); in [14] it was 18.7 µM (active); in [13] it was 18.7 µM (active); in test [5] it was 13.2 µM (active); in test [6], 16.6 µM (active); in test [8] it was 18.7 µM (active). Further, the Potency in test [9] was 7.43 µM (active); in test [10] it was 20.9 µM (active); in [15], 16.6 µM (active); in test [11], 13.2 µM (active); in test [12] it was 18.7 µM (active). Besides, the Potency result in [4] was “inactive”.

As to `N#C[C@H](O[C@@H]1O[C@H](CO[C@@H]2O[C@H](CO)[C@H](O)[C@H](O)[C@H]2O)[C@H](O)[C@H](O)[C@H]1O)c1ccccc1`, the Potency was 7.43 µM (active) in test [1]; 20.9 µM (active) in test [2]; 23.5 µM (active) in test [14]; 20.9 µM (active) in [4]; 29.6 µM (active) in test [6]; 23.5 µM (active) in test [8]. For the same compound, the Potency in [16] is 8.33 µM (active); in test [9], 10.5 µM (active); in test [10] it was 20.9 µM (active); in test [15], 26.4 µM (active); in [11], 23.5 µM (active); in test [12], 18.7 µM (active).

One may read the viability as a read-out of living cells in per cent, often relative to untreated cells. Regarding `C1=C2CCCN[C@H]2[C@@H]2C[C@H]1[C@@H]1CCCCN1C2`, the Potency result in [1], in [2], in test [3], in test [4], in [5] and in [6] was “inactive” in each case. Moreover, the Potency result in [7], in test [8], in test [17], in test [16], in test [9] and in test [10] was “inactive” in each case. The Potency entry in test [11] and in [12] was “inactive” each time. Also, the viability in test [18] was 99.4%.

In the case of `O=C(N[C@@H](COc1ccc2[nH]c(=O)[nH]c2c1)c1ccccc1)c1cccn(Cc2ccc(F)c(F)c2)c1=O`, the Potency in test [1] was 18.7 µM (active); in [5], 16.6 µM (active); in test [17] it was 18.7 µM (active); in test [12], 18.7 µM (active). For the same compound, the Potency result in test [3] and in test [16] was “inactive” in each case.

Turning to `CCCC[N+]1(C)[C@H]2CC(OC(=O)[C@H](CO)c3ccccc3)C[C@H]1[C@H]1O[C@H]12` (some centres not stated), the Potency entry in test [1], in test [2], in [4], in test [5], in test [6] and in test [7] was “inactive” each time. The Potency entry in test [8], in test [17], in [16], in test [10], in [11] and in test [12] was “inactive” in each case.

On to `COC(=O)[C@@H](N)CCCN=C(N)N[N+](=O)[O-]`, for which the Potency entry in test [1], in test [3], in [13], in test [5], in test [6] and in test [7] was “inactive” throughout. Further, the Potency entry in [8], in test [16], in test [11] and in [12] was “inactive” in each case.

Turning to `O=c1cccc2n1CC1CNC[C@H]2C1`, the Potency in test [1] is 9.35 µM (active); in [5] it was 10.5 µM (active); in test [15] it was 20.9 µM (active); in test [11] it was 20.9 µM (active). The Potency result in test [2], in test [3], in [4], in [6], in test [7] and in test [8] was “inactive” throughout. The Potency result in test [16] was “inactive”. In addition, the viability in [18] is 142%.

On to `CN(C)NC(=O)CCC(=O)O`, for which the Potency result in test [1], in test [2], in [14], in test [13], in test [4] and in [7] was “inactive” in each case. The Potency entry in test [17] and in test [16] was “inactive” throughout. Further, the viability in test [18] is 111%.

With `Oc1ccc2c3c1O[C@H]1c4[nH]c5c(c4C[C@@]4(O)[C@@H](C2)N(CC2CC2)CC[C@]314)C[C@@]1(O)[C@H]2Cc3ccc(O)c4c3[C@@]1(CCN2CC1CC1)[C@H]5O4`, the Potency result in test [1], in [2], in test [3], in test [13], in test [5] and in test [6] was “inactive” in each case. In addition, the Potency result in test [7], in test [8], in test [17], in test [16], in [15] and in [12] was “inactive” each time.

In the case of `O=S(=O)(F)Cc1ccccc1`, the Potency result in test [1], in test [3], in test [13], in test [4], in [6] and in test [7] was “inactive” throughout. For the same compound, the Potency result in test [8], in [16] and in [10] was “inactive” each time. In addition, the Potency is 0.0418 µM (active) in test [5], 13.2 µM (active) in test [15] and 0.743 µM (active) in test [12].

Take `C[C@@H]1[C@H](O)[C@@H](C)C=CC=CCCC=CC=CC=CC=C[C@H](O[C@H]2O[C@@H](C)[C@H](O)[C@@H](N)[C@@H]2O)CC2O[C@](O)(C[C@@H](O)[C@H](O)CC[C@@H](O)C[C@@H](O)C[C@@H](O)CC(=O)O[C@H]1C)C[C@H](O)[C@H]2C(=O)O`: the Potency result in test [1], in test [2], in test [3], in [13], in [4] and in [5] was “inactive” in each case. Also, the Potency entry in test [6], in [7], in test [8], in test [16] and in test [11] was “inactive” each time. The viability in [18] was 120%.

For `Cc1ccccc1-n1c(Cn2ncc3c(N)ncnc32)nc2cccc(C)c2c1=O`, the Potency is 0.148 µM (active) in [1]; 0.332 µM (active) in [13]; 0.118 µM (active) in test [5]; 16.6 µM (active) in test [6]; 9.35 µM (active) in [8]; 0.0743 µM (active) in [17]. Moreover, the Potency in test [9] is 3.32 µM (active); in test [10], 4.18 µM (active); in [12] it was 0.0418 µM (active). Further, the Potency result in [14] and in [11] was “inactive” each time.
